Measurements from PubChem BioAssay AID1159580 (chemical genetic matrix, 2015).
Hit rate of the full screen: of about 5,500 compounds, about 2,000 (36%) were called active. Roughly 18% stayed inconclusive and do not appear here. Cut-off read from the data, not from the text of the source: active = normalized growth mostly below about 0.91 (no sharp cut-off); inconclusive = no clear call, values can overlap the other calls; inactive = mostly above about 0.92. The list shows a part of the results.

Experiment: chemical genetic growth profiling, strain panel (AID 1159580);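 note: tested at 20 µM; growth read once vehicle control cultures reached saturation at 30 °C; 1 = growth at the plate median or of vehicle wells; lower values mean less growth of the strain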
Details: growth OD
[1] = S. cerevisiae deletion strains, locus YBR021W, strain FUR4, active compounds read low
[2] = S. cerevisiae deletion strains, locus YBR229C, strain ROT2, active compounds read low
[3] = S. cerevisiae deletion strains, locus YCL029C, strain bik1, active compounds read low
[4] = S. cerevisiae deletion strains, locus YDL035C, strain GPR1, active compounds read low
[5] = S. cerevisiae deletion strains, locus YDL074C, strain BRE1, active compounds read low
[6] = S. cerevisiae deletion strains, locus YDL101C, strain DUN1, active compounds read low
[7] = S. cerevisiae deletion strains, locus YDL185W, strain tfp1, active compounds read low
[8] = S. cerevisiae deletion strains, locus YDL192W, strain arf1, active compounds read low
[9] = S. cerevisiae deletion strains, locus YDR101C, strain arx1, active compounds read low
[10] = S. cerevisiae deletion strains, locus YDR150W, strain NUM1, active compounds read low
[11] = S. cerevisiae deletion strains, locus YDR162C, strain NBP2, active compounds read low
[12] = S. cerevisiae deletion strains, locus YDR318W, strain mcm21, active compounds read low
[13] = S. cerevisiae deletion strains, locus YDR388W, active compounds read low
[14] = S. cerevisiae deletion strains, locus YDR502C, strain sam2, active compounds read low
[15] = S. cerevisiae deletion strains, locus YER110C, active compounds read low
[16] = S. cerevisiae deletion strains, locus YER155C, strain BEM2, active compounds read low
[17] = S. cerevisiae deletion strains, locus YER167W, strain BCK2, active compounds read low
[18] = S. cerevisiae deletion strains, locus YGL078C, strain dbp3, active compounds read low
[19] = S. cerevisiae deletion strains, locus YGL086W, strain mad1, active compounds read low
[20] = S. cerevisiae deletion strains, locus YGL248W, strain PDE1, active compounds read low
[21] = S. cerevisiae deletion strains, locus YGR135W, strain pre9, active compounds read low
[22] = S. cerevisiae deletion strains, locus YGR252W, strain gcn5, active compounds read low
[23] = S. cerevisiae deletion strains, locus YHR079C, strain IRE1 (second series), active compounds read low
[24] = S. cerevisiae deletion strains, locus YHR094C, strain hxt1, active compounds read low
[25] = S. cerevisiae deletion strains, locus YHR129C, strain ARP1, active compounds read low
[26] = S. cerevisiae deletion strains, locus YHR200W, strain rpn10, active compounds read low
[27] = S. cerevisiae deletion strains, locus YIL066C, strain RNR3, active compounds read low
[28] = S. cerevisiae deletion strains, locus YIL073C, strain SPO22, active compounds read low
[29] = S. cerevisiae deletion strains, locus YIL125W, strain kgd1, active compounds read low
[30] = S. cerevisiae deletion strains, locus YIR030C, strain dcg1, active compounds read low
[31] = S. cerevisiae deletion strains, locus YJL095W, strain BCK1, active compounds read low
[32] = S. cerevisiae deletion strains, locus YJL134W, strain LCB3, active compounds read low
[33] = S. cerevisiae deletion strains, locus YJL168C, strain set2, active compounds read low
[34] = S. cerevisiae deletion strains, locus YJL187C, strain SWE1 (second series), active compounds read low
[35] = S. cerevisiae deletion strains, locus YKL009W, strain mrt4, active compounds read low
[36] = S. cerevisiae deletion strains, locus YKL068W, active compounds read low
[37] = S. cerevisiae deletion strains, locus YKL085W, strain MDH1 (second series), active compounds read low
[38] = S. cerevisiae deletion strains, locus YKL085W, strain MDH1, active compounds read low
[39] = S. cerevisiae deletion strains, locus YKR001C, strain vps1, active compounds read low
[40] = S. cerevisiae deletion strains, locus YLR039C, strain RIC1, active compounds read low
[41] = S. cerevisiae deletion strains, locus YLR058C, strain SHM2, active compounds read low
[42] = S. cerevisiae deletion strains, locus YLR102C, strain apc9, active compounds read low
[43] = S. cerevisiae deletion strains, locus YLR262C, strain YPT6, active compounds read low
[44] = S. cerevisiae deletion strains, locus YLR268W, strain sec22, active compounds read low
[45] = S. cerevisiae deletion strains, locus YLR371W, strain rom2, active compounds read low
[46] = S. cerevisiae deletion strains, locus YLR418C, strain cdc73, active compounds read low
[47] = S. cerevisiae deletion strains, locus YML016C, strain PPZ1, active compounds read low
[48] = S. cerevisiae deletion strains, locus YML032C, strain rad52, active compounds read low
[49] = S. cerevisiae deletion strains, locus YML124C, strain tub3, active compounds read low
[50] = S. cerevisiae deletion strains, locus YMR078C, strain ctf18, active compounds read low
[51] = S. cerevisiae deletion strains, locus YMR223W, strain ubp8, active compounds read low
[52] = S. cerevisiae deletion strains, locus YMR307W, strain GAS1, active compounds read low
[53] = S. cerevisiae deletion strains, locus YNL067W, strain RPL9B, active compounds read low
[54] = S. cerevisiae deletion strains, locus YNL128W, strain TEP1, active compounds read low
[55] = S. cerevisiae deletion strains, locus YNL233W, strain BNI4, active compounds read low
[56] = S. cerevisiae deletion strains, locus YNL250W, strain rad50, active compounds read low
[57] = S. cerevisiae deletion strains, locus YNL271C, strain bni1, active compounds read low
[58] = S. cerevisiae deletion strains, locus YNL298W, strain CLA4, active compounds read low
[59] = S. cerevisiae deletion strains, locus YNL307C, strain MCK1, active compounds read low
[60] = S. cerevisiae deletion strains, locus YNR052C, strain pop2, active compounds read low
[61] = S. cerevisiae deletion strains, locus YOL006C, strain TOP1, active compounds read low
[62] = S. cerevisiae deletion strains, locus YOL012C, strain htz1
[63] = S. cerevisiae deletion strains, locus YOL147C, strain pex11, active compounds read low
[64] = S. cerevisiae deletion strains, locus YOR061W, strain CKA2, active compounds read low
[65] = S. cerevisiae deletion strains, locus YOR069W, strain VPS5, active compounds read low
[66] = S. cerevisiae deletion strains, locus YOR136W, strain idh2, active compounds read low
[67] = S. cerevisiae deletion strains, locus YOR144C, strain elg1, active compounds read low
[68] = S. cerevisiae deletion strains, locus YOR184W, strain ser1, active compounds read low
[69] = S. cerevisiae deletion strains, locus YOR316C, strain cot1, active compounds read low
[70] = S. cerevisiae deletion strains, locus YPL241C, strain CIN2, active compounds read low
[71] = S. cerevisiae deletion strains, locus YPR119W, strain clb2, active compounds read low
[72] = S. cerevisiae deletion strains, locus YPR141C, strain kar3, active compounds read low
[73] = S. cerevisiae deletion strains, locus YPR163C, strain tif3, active compounds read low
[74] = S. cerevisiae deletion strains, locus YPR167C, strain met16, active compounds read low
[75] = S. cerevisiae deletion strains, strain wtn01, active compounds read low

Measured: normalized growth

CC(C)CCCC(C)C1CC[C@@]2(C)C3=C(CC[C@]12C)[C@@]1(C)CC[C@H](O)C(C)(C)C1CC3 (stereo partly specified)
inactive: S. cerevisiae deletion strains, locus YAL013W, strain DEP1, active compounds read low 1.01 | [1] 0.959 | [2] 1 | [3] 0.976 | [4] 1 | [5] 1.06 | [6] 1.01 | S. cerevisiae deletion strains, locus YDL134C, strain PPH21, active compounds read low 0.997 | [7] 0.985 | [8] 0.983 | [9] 0.996 | [10] 1 | [11] 1.02 | [12] 0.974 | [13] 0.981 | [14] 0.99 | S. cerevisiae deletion strains, locus YEL061C, strain CIN8, active compounds read low 1.01 | [15] 0.975 | [16] 1 | [17] 0.99 | [18] 0.993 | [19] 0.986 | [20] 0.995 | S. cerevisiae deletion strains, locus YGR078C, strain PAC10, active compounds read low 1.04 | [21] 0.995 | S. cerevisiae deletion strains, locus YGR229C, strain SMI1, active compounds read low 1.03 | [22] 0.95 | S. cerevisiae deletion strains, locus YHR030C, strain SLT2, active compounds read low 0.998 | [23] 0.982 | [24] 0.985 | [25] 1 | [26] 0.981 | [27] 1.01 | [28] 0.918 | [29] 0.992 | [30] 0.987 | [31] 1.06 | [32] 0.994 | [33] 0.985 | [34] 1 | S. cerevisiae deletion strains, locus YJR043C, strain POL32, active compounds read low 0.987 | S. cerevisiae deletion strains, locus YJR075W, strain HOC1, active compounds read low 1.03 | [35] 0.939 | [36] 1 | [37] 0.988 | [38] 0.988 | S. cerevisiae deletion strains, locus YKL190W, strain CNB1, active compounds read low 1 | [39] 0.984 | [40] 0.985 | [41] 1 | [42] 0.993 | [43] 0.976 | [44] 0.996 | S. cerevisiae deletion strains, locus YLR330W, strain CHS5, active compounds read low 1 | S. cerevisiae deletion strains, locus YLR342W, strain FKS1 (second series), active compounds read low 0.96 | [45] 0.98 | [46] 1.04 | [47] 0.997 | [48] 0.966 | [49] 0.982 | [50] 0.972 | [51] 0.965 | S. cerevisiae deletion strains, locus YMR263W, strain SAP30, active compounds read low 1.03 | [52] 0.957 | [53] 1.04 | [54] 1.04 | S. cerevisiae deletion strains, locus YNL153C, strain GIM3, active compounds read low 1.02 | [55] 1.01 | [56] 1.02 | [57] 0.988 | [58] 0.967 | [59] 0.959 | S. cerevisiae deletion strains, locus YNL322C, strain KRE1, active compounds read low 1.01 | [60] 0.98 | [61] 1.03 | [62] 0.94 | [63] 0.989 | [64] 1.01 | [65] 0.995 | [66] 0.979 | [67] 0.994 | [68] 0.932 | [69] 0.985 | S. cerevisiae deletion strains, locus YPL055C, strain LGE1, active compounds read low 1.05 | [70] 1 | [71] 0.999 | [72] 0.993 | [73] 0.981 | [74] 0.994 | [75] 0.985 | S. cerevisiae strains, strain wild type, active compounds read low 0.957

CC(C)=CCCC(C)C1CC[C@@]2(C)C3=C(CC[C@]12C)C1(C)CC[C@H](O)C(C)(C)C1CC3 (stereo partly specified)
active: [18] 0.875 | [35] 0.822
inactive: [1] 0.867 | [2] 1.02 | [3] 0.972 | [4] 0.904 | [5] 0.962 | [6] 0.992 | [7] 1.01 | [8] 0.977 | [9] 1.01 | [10] 1.05 | [11] 0.958 | [12] 0.985 | [13] 1.03 | [14] 0.945 | [15] 1.01 | [16] 1.03 | [17] 1.05 | [19] 1 | [20] 0.929 | [21] 0.941 | [22] 0.78 | [23] 1.01 | [24] 1.02 | [25] 1.04 | [26] 1.01 | [27] 1.03 | [28] 0.923 | [29] 1.04 | [30] 1.02 | [31] 0.947 | [32] 1.04 | [33] 1.02 | [34] 0.959 | [36] 1.03 | [37] 1.05 | [38] 1.05 | [39] 0.94 | [40] 0.702 | [41] 0.981 | [42] 1.01 | [43] 0.664 | [44] 0.957 | [45] 1.02 | [46] 0.877 | [47] 1.03 | [48] 0.956 | [49] 1.03 | [50] 1.03 | [51] 0.978 | [52] 0.952 | [53] 0.988 | [54] 0.98 | [55] 0.994 | [56] 0.966 | [57] 0.994 | [58] 0.924 | [59] 0.998 | [60] 0.961 | [61] 0.903 | [62] 1.68 | [63] 1.04 | [64] 1.01 | [65] 1.02 | [66] 0.998 | [67] 1.02 | [68] 0.891 | [69] 1.02 | [70] 1.03 | [71] 1.03 | [72] 1.04 | [73] 0.93 | [74] 0.973 | [75] 0.974
